DAX1 inh-1: DAX1 (NR0B1) inhibition, primary screen; HEK293T StAR-luciferase reporter, SF-1/DAX-1 repression relief; inhibition, % at 6.8 µM; actives 1.1% (n = 370,000); AID 652010;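 active means inhibition above the mean over all tested compounds plus 3 SD, cut at about 3.6% in these data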;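 further: 0% = DAX-1 cells with DMSO and 100% = cells lacking DAX-1 with DMSO; higher inhibition means more luminescence from relief of DAX-1 repression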
DAX1 inh-2: inhibits human nuclear receptor DAX1; HEK293 Gal4-DAX1 luciferase reporter, luminescence; inhibition, % at 6.75 µM; actives 0.99% (n = 340,000); AID 504766;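 active means inhibition above the mean over all tested compounds plus 3 SD, cut at about 4.2% in these data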;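 further: 0% = DAX1-transfected cells with DMSO and 100% = empty-vector control cells with DMSO; inhibition shows as a rise in luminescence from relieved DAX1 repression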
Target sequence (P51843 207-470 limits assumed): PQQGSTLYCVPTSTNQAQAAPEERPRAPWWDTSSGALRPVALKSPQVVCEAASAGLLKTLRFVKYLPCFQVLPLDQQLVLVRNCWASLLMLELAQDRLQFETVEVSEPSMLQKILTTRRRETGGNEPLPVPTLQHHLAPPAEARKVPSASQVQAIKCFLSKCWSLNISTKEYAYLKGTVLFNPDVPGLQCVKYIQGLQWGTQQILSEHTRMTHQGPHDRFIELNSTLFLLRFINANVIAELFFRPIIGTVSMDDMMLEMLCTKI
hcDAF-12 act: activators of H. contortus DAF-12 nuclear receptor. HEK293 hcDAF-12 lit1-tk-luc reporter, luminescence; 0% DMSO, 100% Δ7-dafachronic acid. activation, % at 6.8 µM. actives 1.4% (n = 370,000);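 active means activation above the mean of all tested compounds plus 3 SD, cut at about 5.5% in these data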;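 further: 100% = response to 3 µM Δ7-dafachronic acid high control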
hgDAF12 agonist: hgDAF-12 agonism, primary luciferase screen. actives 1.8% (n = 370,000). AID 687014. activation, % at 6.8 µM. HEK293 GAL4-hgDAF12 UAS-luciferase reporter, agonist luminescence; normalized to butyrate control;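 active means activation above a cutoff set at the mean of all screened compounds plus 3 SD, cut at about 10% in these data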;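 further: 0% = DMSO wells and 100% = sodium butyrate wells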
ssDAF12 agonist: activates DAF-12 receptor from parasite S. stercoralis; HEK293 ssDAF-12/GRIP1 lit1-tk-luc reporter, luminescence; % of 3 µM dafachronic acid response; activation, % at 6.8 µM; actives 1% (n = 370,000);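 active means activation above the mean over all tested compounds plus 3 SD, cut at about 0.9% in these data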;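 further: 0% = DMSO-only wells and 100% = 3 µM delta7-dafachronic acid wells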
* hit, by the source's call. Only some compounds are listed: those with a hit (about 4.1% of all), similar ones and a draw of the others.

`Cc1cc(C(=O)Nc2nc3ccc(Cl)cc3s2)nn1C` gave DAX1 inh-1 1.4, hcDAF-12 act 3.8, hgDAF12 agonist 10.9* and ssDAF12 agonist 0.0.
Cc1cccc(-c2ccc3[nH]c4c(c3c2)CCN2C[C@H]3[C@H](C)ON(C)[C@H]3C[C@@H]42)c1 was read as DAX1 inh-1 -1.0, DAX1 inh-2 -0.6, hcDAF-12 act 0.1, hgDAF12 agonist 1.3 and ssDAF12 agonist -0.9.
Screening CCOC(=O)C1=CC[C@H]2c3c(c4ccccc4n3C)C(=O)C1N2C returned DAX1 inh-1 0.2, DAX1 inh-2 5.1*, hcDAF-12 act 0.7, hgDAF12 agonist -1.1 and ssDAF12 agonist -1.0.
`COc1cccc(C(=O)OCC(=O)c2c[nH]c3ccccc23)c1O` gave DAX1 inh-1 0.0, DAX1 inh-2 1.0, hcDAF-12 act 4.8, hgDAF12 agonist 3.5 and ssDAF12 agonist 1.9*.
Screening Cc1ccccc1-c1nnc(SCC(=O)Nc2cccnc2Cl)o1 returned DAX1 inh-1 8.3*, DAX1 inh-2 -1.5, hcDAF-12 act 4.7, hgDAF12 agonist 7.3 and ssDAF12 agonist -0.4.
Screening C[C@@H]1CCCCO[C@@H](CN(C)Cc2ccncc2)[C@@H](C)CN([C@H](C)CO)C(=O)c2cc(NC(=O)c3ccccc3)ccc2O1 returned DAX1 inh-1 -0.2, DAX1 inh-2 4.8*, hcDAF-12 act -1.5, hgDAF12 agonist -1.1 and ssDAF12 agonist -1.3.
For COC(=O)[C@H](CC(C)C)N(Cc1cn(Cc2ccc(C)cc2)nn1)S(=O)(=O)c1ccccc1Br the results were DAX1 inh-1 -1.4, hcDAF-12 act -3.8, hgDAF12 agonist -5.8 and ssDAF12 agonist -1.3.
For Cc1sc2nc3c4ccccc4c(NCc4ccco4)nn3c(=O)c2c1C the results were DAX1 inh-1 3.3, DAX1 inh-2 2.6, hcDAF-12 act 7.5*, hgDAF12 agonist 14.0* and ssDAF12 agonist 0.3.
Screening O=C(N/N=C/c1cccc(O)c1)c1csc2ccccc12 returned DAX1 inh-1 -0.3, DAX1 inh-2 1.6, hcDAF-12 act -1.0, hgDAF12 agonist 1.5 and ssDAF12 agonist -0.6.
`O=C(c1cc([N+](=O)[O-])ccc1Cl)N1CCc2ccccc21` gave DAX1 inh-1 -0.8, DAX1 inh-2 -0.2, hcDAF-12 act 1.4, hgDAF12 agonist 2.8 and ssDAF12 agonist -0.4.
Screening Cc1cc(C)n2c(Nc3ccc4c(c3)OCCO4)c(-c3ccc(F)cc3)nc2n1 returned DAX1 inh-1 4.3*, hcDAF-12 act 2.9, hgDAF12 agonist 6.3 and ssDAF12 agonist -0.4.
`c1ccc(SCCOCCN2CCc3ccccc3C2)cc1` gave DAX1 inh-1 0.8, DAX1 inh-2 0.5, hcDAF-12 act 6.3*, hgDAF12 agonist 2.6 and ssDAF12 agonist -0.8.
`Nc1ccc2nc(Cc3ccccc3)[nH]c2c1` gave DAX1 inh-1 -0.2, DAX1 inh-2 4.6*, hcDAF-12 act 1.0, hgDAF12 agonist -3.3 and ssDAF12 agonist -1.4.
CC[C@@]1(c2cccc(Cl)c2)C(=O)N(C(=O)OC(C)C)N1C(=O)OC(C)C was read as DAX1 inh-1 -0.9, hcDAF-12 act -0.2, hgDAF12 agonist -0.7 and ssDAF12 agonist -0.8.
CN1CC[C@@H]2CN(S(=O)(=O)c3ccccc3)[C@H](c3ccccc3Br)C[C@@H]21 was read as DAX1 inh-1 -0.3, hcDAF-12 act -1.1, hgDAF12 agonist -0.5 and ssDAF12 agonist -0.2.
`Fc1cccc2sc(Nc3nnc(-c4ccco4)o3)nc12` gave DAX1 inh-1 1.8, DAX1 inh-2 0.5, hcDAF-12 act 4.0, hgDAF12 agonist 12.7* and ssDAF12 agonist 0.1.
Screening COc1cccc(-c2ccc(=O)n(CC(=O)NCCN3CCOCC3)n2)c1 returned DAX1 inh-1 -0.1, DAX1 inh-2 1.3, hcDAF-12 act -0.5, hgDAF12 agonist 2.8 and ssDAF12 agonist 0.9*.
Screening O=C(O)/C=C/c1cnc2ccccc2n1 returned DAX1 inh-1 -0.5, DAX1 inh-2 -0.2, hcDAF-12 act 2.3, hgDAF12 agonist 1.6 and ssDAF12 agonist -0.7.
Screening O=C(CCCc1ccccc1)Nc1ccccc1[N+](=O)[O-] returned DAX1 inh-1 0.7, DAX1 inh-2 5.0*, hcDAF-12 act 1.2, hgDAF12 agonist 3.6 and ssDAF12 agonist -0.4.
For O=[N+]([O-])c1cccc(N=Cc2sc3ccccc3c2O)c1 the results were DAX1 inh-1 0.5, hcDAF-12 act 1.4, hgDAF12 agonist 1.2 and ssDAF12 agonist -0.9.
O=C(CCc1ccccc1)N[C@H]1[C@H](O)CCC[C@@]12C(=O)N(Cc1ccccc1)c1ccc(-c3ccccc3)cc12 was read as DAX1 inh-1 -0.7, hcDAF-12 act -0.3, hgDAF12 agonist -1.1 and ssDAF12 agonist -0.7.
`OCC1OC(n2cnc3c(SCc4ccccc4)ncnc32)C(O)C1O` (configuration not stated) gave DAX1 inh-1 1.0, DAX1 inh-2 1.3, hcDAF-12 act 0.5, hgDAF12 agonist 0.4 and ssDAF12 agonist -0.8.
CC(=O)Nc1ccc(NC(=O)CCCc2c[nH]c3ccccc23)cc1 was read as DAX1 inh-1 0.0, DAX1 inh-2 5.0*, hcDAF-12 act 0.0, hgDAF12 agonist -1.3 and ssDAF12 agonist -1.1.
For O=C(COC(=O)C1CCN(/C=C/C(=O)C(F)(F)F)CC1)Nc1cccc(F)c1 the results were DAX1 inh-1 0.2, DAX1 inh-2 0.9, hcDAF-12 act 6.0*, hgDAF12 agonist 0.0 and ssDAF12 agonist -0.3.
O=C(CNS(=O)(=O)c1ccc(Br)cc1Cl)OCC(=O)N1CCCC1=O was read as DAX1 inh-1 -0.2, DAX1 inh-2 0.8, hcDAF-12 act -0.9, hgDAF12 agonist 0.8 and ssDAF12 agonist -0.9.
For Cc1csc(N/N=C/c2c(F)cccc2Cl)n1 the results were DAX1 inh-1 -0.1, DAX1 inh-2 0.7, hcDAF-12 act 6.5*, hgDAF12 agonist 2.2 and ssDAF12 agonist -0.1.
Screening N=c1ccn(O)cc1CCc1ccccc1 returned DAX1 inh-1 1.8, DAX1 inh-2 5.8*, hcDAF-12 act 2.1, hgDAF12 agonist -0.1 and ssDAF12 agonist -1.7.
Screening CC(C)(C)N1CCC1CN (configuration not stated) returned DAX1 inh-1 -0.3, DAX1 inh-2 0.2, hcDAF-12 act -2.1, hgDAF12 agonist 2.4 and ssDAF12 agonist -1.8.
For O=C(COc1ccccc1)NCC(=O)NC1=NCCS1 the results were DAX1 inh-1 -0.6, DAX1 inh-2 1.1, hcDAF-12 act 0.0, hgDAF12 agonist -0.9 and ssDAF12 agonist -0.5.
For COc1ccc(Nc2n[nH]c(N)c2C(N)=O)cc1 the results were DAX1 inh-1 0.9, DAX1 inh-2 14.2*, hcDAF-12 act 0.0, hgDAF12 agonist -1.6 and ssDAF12 agonist -2.1.
COC(=O)c1cccc2c1NC(=O)C2=O was read as DAX1 inh-1 -0.3, DAX1 inh-2 8.0*, hcDAF-12 act 0.9, hgDAF12 agonist -0.1 and ssDAF12 agonist -0.9.
